Assay in all cases: DAPPL (digital affinity profiling via proximity ligation, sequencing); 10 mM Tris-HCl pH 7.5, 50 mM NaCl, 1 mM DTT, 4% glycerol, room temperature, 30 min; GST-TFs on glutathione beads, 16-mer random dsDNA library, 0.1% formaldehyde crosslink after washing; high values mean tight binding
The target of assay [1] is T1, FLI1 (Homo sapiens, UniProt Q01543 1-452).
T1 sequence: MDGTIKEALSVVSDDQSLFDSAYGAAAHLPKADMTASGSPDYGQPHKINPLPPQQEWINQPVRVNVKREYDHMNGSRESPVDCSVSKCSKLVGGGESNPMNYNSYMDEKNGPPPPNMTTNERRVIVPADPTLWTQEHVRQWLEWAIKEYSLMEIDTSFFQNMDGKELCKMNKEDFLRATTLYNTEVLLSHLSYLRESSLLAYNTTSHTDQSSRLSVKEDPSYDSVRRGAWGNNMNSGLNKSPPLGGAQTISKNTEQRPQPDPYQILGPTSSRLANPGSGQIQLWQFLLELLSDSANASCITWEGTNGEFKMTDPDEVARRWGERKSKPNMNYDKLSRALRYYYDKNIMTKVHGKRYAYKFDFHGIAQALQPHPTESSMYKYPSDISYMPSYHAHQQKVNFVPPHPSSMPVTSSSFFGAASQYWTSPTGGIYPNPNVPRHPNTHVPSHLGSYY
The settings on record: protein: recombinant; tags: N-terminal GST; dsDNA, one strand shown. The procedure, abridged: (§1)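 Human transcription factors fused to GST were expressed in yeast, captured on glutathione beads, given DNA barcodes and pooled with a GST-only negative control. Pools were incubated with 200 nmole of a 16-mer random double-stranded DNA library in Tris/NaCl/DTT/glycerol buffer at room temperature for 30 min. They were then washed, crosslinked with 0.1% formaldehyde, proximity-ligated (BsaI/T4 ligase, 1 h, 37 °C), PCR-amplified and sequenced on an Illumina NextSeq500. Binding signal is each 6-mer's read frequency for a factor divided by its frequency for the GST control.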

Assay [2] deals with T2, ELK1 (Homo sapiens, UniProt P19419 1-428).
T2 sequence: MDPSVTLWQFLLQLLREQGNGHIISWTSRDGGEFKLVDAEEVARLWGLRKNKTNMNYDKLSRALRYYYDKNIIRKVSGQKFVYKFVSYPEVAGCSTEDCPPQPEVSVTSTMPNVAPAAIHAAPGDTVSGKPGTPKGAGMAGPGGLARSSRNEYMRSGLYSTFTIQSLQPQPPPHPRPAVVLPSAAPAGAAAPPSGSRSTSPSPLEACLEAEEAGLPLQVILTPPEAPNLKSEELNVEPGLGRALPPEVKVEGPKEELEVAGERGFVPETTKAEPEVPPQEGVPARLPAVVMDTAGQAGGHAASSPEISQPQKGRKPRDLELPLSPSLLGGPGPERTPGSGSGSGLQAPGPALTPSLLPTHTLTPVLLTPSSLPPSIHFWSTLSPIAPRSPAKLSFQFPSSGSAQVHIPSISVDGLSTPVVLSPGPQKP
The settings on record: protein: recombinant; tags: N-terminal GST; dsDNA, one strand shown. The procedure, abridged: as §1

The target of assay [3] is T3, EHF (Homo sapiens, UniProt Q9NZC4 1-300).
T3 sequence: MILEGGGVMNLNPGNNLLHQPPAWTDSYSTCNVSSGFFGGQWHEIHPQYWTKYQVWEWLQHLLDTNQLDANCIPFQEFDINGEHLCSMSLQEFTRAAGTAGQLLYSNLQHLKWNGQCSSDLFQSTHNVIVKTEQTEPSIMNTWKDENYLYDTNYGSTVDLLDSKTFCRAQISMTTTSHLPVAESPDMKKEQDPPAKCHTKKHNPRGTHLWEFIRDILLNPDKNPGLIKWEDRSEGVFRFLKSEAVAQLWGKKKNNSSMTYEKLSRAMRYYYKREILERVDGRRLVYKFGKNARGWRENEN
The settings on record: protein: recombinant; tags: N-terminal GST; dsDNA, one strand shown. Put shortly:
as §1

In assay [4] the target is T4, ELK3 (Homo sapiens, UniProt P41970 1-407).
T4 sequence: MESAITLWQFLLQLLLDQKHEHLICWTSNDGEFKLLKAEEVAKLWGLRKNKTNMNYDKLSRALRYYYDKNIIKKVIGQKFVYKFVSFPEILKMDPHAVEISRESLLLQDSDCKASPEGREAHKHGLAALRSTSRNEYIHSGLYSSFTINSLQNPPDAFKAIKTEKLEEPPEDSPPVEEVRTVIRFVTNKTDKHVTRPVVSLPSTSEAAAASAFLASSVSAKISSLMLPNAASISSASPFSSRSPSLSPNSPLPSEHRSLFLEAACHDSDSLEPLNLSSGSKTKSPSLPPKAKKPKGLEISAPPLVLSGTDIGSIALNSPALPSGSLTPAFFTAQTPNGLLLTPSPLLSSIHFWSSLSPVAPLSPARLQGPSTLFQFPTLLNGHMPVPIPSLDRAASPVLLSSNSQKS
The settings on record: protein: recombinant; tags: N-terminal GST; dsDNA, one strand shown. The procedure, abridged:
as §1

For assay [5], the target named is T5, ELK4 (Homo sapiens, UniProt P28324-2 1-405).
T5 sequence: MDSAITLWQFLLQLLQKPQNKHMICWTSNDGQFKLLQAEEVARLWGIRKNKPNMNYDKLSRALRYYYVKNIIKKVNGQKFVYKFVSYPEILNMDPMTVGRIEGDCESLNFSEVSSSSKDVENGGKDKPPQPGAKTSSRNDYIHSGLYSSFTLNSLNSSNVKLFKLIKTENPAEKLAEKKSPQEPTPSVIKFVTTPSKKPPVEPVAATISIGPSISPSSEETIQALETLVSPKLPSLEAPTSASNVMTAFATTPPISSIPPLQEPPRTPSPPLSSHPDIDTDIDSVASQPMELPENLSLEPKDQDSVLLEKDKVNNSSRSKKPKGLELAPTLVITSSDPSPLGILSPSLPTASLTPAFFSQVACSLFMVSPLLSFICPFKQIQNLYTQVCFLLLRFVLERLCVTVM
The settings on record: protein: recombinant; tags: N-terminal GST; dsDNA, one strand shown. The procedure, abridged: as §1

Assay [6] has as its target SPIB (Homo sapiens, UniProt Q01892 1-262). The settings on record: protein: recombinant; tags: N-terminal GST; dsDNA, one strand shown. Put shortly: as §1
Assay [7] has as its target T6, ETV2 (Homo sapiens, UniProt O00321 1-342).
T6 sequence: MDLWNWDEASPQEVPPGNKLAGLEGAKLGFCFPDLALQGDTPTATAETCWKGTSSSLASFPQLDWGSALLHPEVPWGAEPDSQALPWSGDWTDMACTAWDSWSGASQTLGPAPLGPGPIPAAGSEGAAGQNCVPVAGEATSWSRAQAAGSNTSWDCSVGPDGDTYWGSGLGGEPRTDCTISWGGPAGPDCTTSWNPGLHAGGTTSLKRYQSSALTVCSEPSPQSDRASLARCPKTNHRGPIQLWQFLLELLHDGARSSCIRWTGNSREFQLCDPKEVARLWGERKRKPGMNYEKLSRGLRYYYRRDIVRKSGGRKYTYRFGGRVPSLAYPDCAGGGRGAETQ
The settings on record: protein: recombinant; tags: N-terminal GST; dsDNA, one strand shown. The procedure, abridged: as §1

The target of assay [8] is T7, ETV7 (Homo sapiens, UniProt Q9Y603 1-341).
T7 sequence: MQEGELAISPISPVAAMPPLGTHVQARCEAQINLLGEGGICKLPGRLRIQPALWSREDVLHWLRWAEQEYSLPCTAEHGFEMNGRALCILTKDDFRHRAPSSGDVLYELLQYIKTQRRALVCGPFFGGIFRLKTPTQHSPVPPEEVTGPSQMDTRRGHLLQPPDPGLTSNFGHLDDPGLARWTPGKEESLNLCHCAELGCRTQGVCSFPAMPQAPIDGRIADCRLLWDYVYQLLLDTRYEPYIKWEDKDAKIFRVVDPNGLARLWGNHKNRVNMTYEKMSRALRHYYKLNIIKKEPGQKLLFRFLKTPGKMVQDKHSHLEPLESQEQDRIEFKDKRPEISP
The settings on record: protein: recombinant; tags: N-terminal GST; dsDNA, one strand shown. Put shortly:
as §1

The target in assay [9] is T8, ETV3 (Homo sapiens, UniProt P41162-2 1-143).
T8 sequence: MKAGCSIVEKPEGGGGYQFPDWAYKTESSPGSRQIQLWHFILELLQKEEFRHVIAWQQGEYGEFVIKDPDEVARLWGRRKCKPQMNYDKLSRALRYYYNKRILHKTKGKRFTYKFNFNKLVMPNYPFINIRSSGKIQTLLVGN
The settings on record: protein: recombinant; tags: N-terminal GST; dsDNA, one strand shown. Put shortly: as §1

Assay [10] deals with ETV6 (Homo sapiens, UniProt P41212 1-452). The settings on record: protein: recombinant; tags: N-terminal GST; dsDNA, one strand shown. Put shortly: as §1
Assay [11] concerns the target HSF1 (Homo sapiens, UniProt Q00613 1-529). The settings on record: protein: recombinant; tags: N-terminal GST; chain copies: 3; dsDNA, one strand shown. Put shortly: as §1

Sequence of HSF1 (Q00613 whole entry): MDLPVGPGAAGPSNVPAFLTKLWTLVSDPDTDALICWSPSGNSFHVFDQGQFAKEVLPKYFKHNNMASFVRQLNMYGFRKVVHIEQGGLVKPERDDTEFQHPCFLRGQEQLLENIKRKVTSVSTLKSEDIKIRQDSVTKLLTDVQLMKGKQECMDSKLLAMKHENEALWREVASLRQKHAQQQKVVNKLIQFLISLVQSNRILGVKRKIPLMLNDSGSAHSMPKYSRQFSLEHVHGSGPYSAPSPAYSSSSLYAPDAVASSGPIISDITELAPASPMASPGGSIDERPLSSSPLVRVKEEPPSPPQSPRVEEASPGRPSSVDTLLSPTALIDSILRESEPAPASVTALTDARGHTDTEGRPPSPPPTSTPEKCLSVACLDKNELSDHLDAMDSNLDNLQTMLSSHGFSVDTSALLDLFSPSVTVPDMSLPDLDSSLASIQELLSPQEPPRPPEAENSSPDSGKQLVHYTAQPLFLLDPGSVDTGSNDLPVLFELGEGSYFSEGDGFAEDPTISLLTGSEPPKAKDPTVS
Sequence of SPIB (Q01892 whole entry): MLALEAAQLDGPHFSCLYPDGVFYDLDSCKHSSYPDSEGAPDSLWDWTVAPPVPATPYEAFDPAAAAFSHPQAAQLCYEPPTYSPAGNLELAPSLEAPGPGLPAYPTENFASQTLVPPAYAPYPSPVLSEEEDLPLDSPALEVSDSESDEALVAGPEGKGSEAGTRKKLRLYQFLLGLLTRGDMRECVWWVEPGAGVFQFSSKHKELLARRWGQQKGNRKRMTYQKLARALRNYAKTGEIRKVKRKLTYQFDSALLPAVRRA
Sequence of ETV6 (P41212 whole entry): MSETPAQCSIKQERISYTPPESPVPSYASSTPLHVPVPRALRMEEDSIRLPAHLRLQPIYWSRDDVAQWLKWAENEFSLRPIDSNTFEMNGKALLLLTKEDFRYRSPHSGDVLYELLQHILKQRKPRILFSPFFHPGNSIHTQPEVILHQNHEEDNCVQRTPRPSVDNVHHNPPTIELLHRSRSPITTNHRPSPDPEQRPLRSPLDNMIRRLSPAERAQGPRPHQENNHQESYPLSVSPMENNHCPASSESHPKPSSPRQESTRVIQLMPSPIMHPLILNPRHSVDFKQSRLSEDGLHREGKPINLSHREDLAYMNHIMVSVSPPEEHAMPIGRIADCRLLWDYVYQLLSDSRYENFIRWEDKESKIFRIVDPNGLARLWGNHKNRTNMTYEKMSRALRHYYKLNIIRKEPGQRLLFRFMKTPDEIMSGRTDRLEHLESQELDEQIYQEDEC

As to CATCAG, the binding signal in assay [1] is 1 fold enrichment (6-mer frequency, TF over GST control); in assay [2], 1.04 fold enrichment (6-mer frequency, TF over GST control); in assay [3], 1.03 fold enrichment (6-mer frequency, TF over GST control); in assay [4], 1.06 fold enrichment (6-mer frequency, TF over GST control); in assay [5], 1.06 fold enrichment (6-mer frequency, TF over GST control).

For the sequence TGCGGT, the binding signal is 1.09 fold enrichment (6-mer frequency, TF over GST control) in assay [1]; 1.07 fold enrichment (6-mer frequency, TF over GST control) in assay [3]; 1.02 fold enrichment (6-mer frequency, TF over GST control) in assay [6]; 1.08 fold enrichment (6-mer frequency, TF over GST control) in assay [7]; 1 fold enrichment (6-mer frequency, TF over GST control) in [8]; 1.01 fold enrichment (6-mer frequency, TF over GST control) in assay [9]. Further, in [10], the binding signal is 1.03 fold enrichment (6-mer frequency, TF over GST control).

GGGAAT: the binding signal in assay [11] is 1.09 fold enrichment (6-mer frequency, TF over GST control).

With CTAGAG, the binding signal in [11] was 1.58 fold enrichment (6-mer frequency, TF over GST control).

TGTTGG: the binding signal in assay [1] was 1.01 fold enrichment (6-mer frequency, TF over GST control).
